Screens deposited in PubChem by National Center for Advancing Translational Sciences (NCATS).
LASV entry inh – qHTS for Inhibitors of binding or entry into cells for Lassa Virus. Lassa virus pseudotyped entry inhibition, cell-based qHTS. Potency, µM (series often up to 49.2 µM), usual class: inhibitors. 18,000 tested, 4.1% active. AID 720533, 2013
MARV entry inh – qHTS for Inhibitors of binding or entry into cells for Marburg Virus; Marburg virus pseudotype entry/binding inhibition, cell-based; Potency, µM (doses to about 49.2 µM), usual class: inhibitors; 18,000 tested, 6.5% active
Numbers stand for hits; ! = not active in a repeat; [ ] = dose if it differs, or a comment. An excerpt weighted towards active compounds, which were near 7.1% of everything screened. The call rests on the fitted dose curve; tested in HEK293 cells.

`COC1=CC(=O)C=C(OC)C1=O` gave LASV entry inh 10µM and MARV entry inh 7.08µM.
`O=C(CCCN1CCN(c2ccc(F)cc2)CC1)NC1c2ccccc2CSc2ccccc21` (stereo unspecified) gave LASV entry inh inactive and MARV entry inh 14.1µM.
Screening CCCNC(=O)N1C2=NC(C(=O)OC)=C(C(=O)OC)[C@@H]3N(C)c4ccccc4[C@]23C[C@H]1C(=O)OC returned LASV entry inh inactive[8.59 µM] and MARV entry inh inactive[8.59 µM].
c1ccc(CCNc2nc(-c3ccccc3)cs2)cc1 was read as LASV entry inh 15.8µM and MARV entry inh inconclusive.
CN1CCN2c3ncccc3Cc3ccccc3C2C1 (stereo unspecified) was read as LASV entry inh inactive and MARV entry inh inconclusive.
`COC(=O)N[C@@H](c1ccco1)[C@]1(C(=O)OC)CCCC1=O` gave LASV entry inh inactive[8.59 µM] and MARV entry inh inconclusive.
For O=C(NC1CCN(Cc2ccccc2)CC1)c1ccc(I)cc1 the results were LASV entry inh inactive and MARV entry inh inactive.
`C#CCCCON=C1C[C@@H](O)[C@@H](O)[C@@H]2[C@H]3C(=O)N([C@@H](C)c4ccccc4)C(=O)[C@@H]3CC[C@H]12` gave LASV entry inh inactive[8.59 µM] and MARV entry inh inconclusive.
For O=C(Cn1cc(COc2ccc(-c3ccc(Br)cc3)cc2)nn1)c1ccc(O)cc1 the results were MARV entry inh inactive.
`NC(=NCc1ccccc1)NC(=O)c1nc(Cl)c(N)nc1N` gave LASV entry inh inconclusive and MARV entry inh 25µM!.
Screening Fc1ccc([C@H]2CCNCC2COc2ccc3c(c2)OCO3)cc1 (stereo partly specified) returned LASV entry inh inactive and MARV entry inh 10µM.
Screening CC#CCN1C(=O)NC(c2ccccc2)C(C(=O)OC)=C1C (stereo unspecified) returned LASV entry inh inactive[8.59 µM] and MARV entry inh inconclusive.
O=C(CC(=O)c1ccccc1)c1ccccc1 was read as LASV entry inh inactive and MARV entry inh inactive.
Screening CC(C)(C)C1(O)CCN2CC3c4ccccc4CCc4cccc(c43)C2C1 (stereo unspecified) returned LASV entry inh inconclusive and MARV entry inh 28µM.
Screening COc1ccc(CC2c3cc(OC)c(OC)cc3CCN2C)cc1OC (stereo unspecified) returned LASV entry inh inactive and MARV entry inh inactive.
COC(=O)C1=C(C)N(Cc2ccccc2)C(=NCCc2cccnc2)NC1c1ccccc1 (stereo unspecified) was read as LASV entry inh inactive[8.59 µM] and MARV entry inh inactive[8.59 µM].
Screening CC(=O)Nc1ccc(C(=O)N2CCCC(c3nc(SCc4ccccn4)ncc3C)C2)cc1 (stereo unspecified) returned LASV entry inh inactive and MARV entry inh inactive.
Screening C#CC[C@@]1(C(=O)OC)C=C[C@@H](C)[C@H](c2ccccc2Br)N1C(=O)C(F)(F)F returned LASV entry inh inactive[8.59 µM] and MARV entry inh inactive[8.59 µM].
Screening COc1cc2c(cc1OC)[C@@H]1O[C@](c3ccsc3)(C2)Oc2cc(-c3ccccc3)oc(=O)c21 returned LASV entry inh inactive[8.59 µM] and MARV entry inh inconclusive.
For COc1ccccc1C1(O)CCN(CCCn2c3ccccc3c3ccccc32)CC1 the results were LASV entry inh inconclusive and MARV entry inh 4µM.
For COc1cc2c3cc1Oc1c(OC)c(OC)cc4c1[C@@H](Cc1ccc(OC(=O)c5ccc([N+](=O)[O-])cc5)c(c1)Oc1ccc(cc1)C[C@@H]3N(C)CC2)N(C)CC4 the results were LASV entry inh inconclusive and MARV entry inh 0.631µM.
`COc1cccc(-c2ccc3ncnc(NC4CCNCC4)c3c2)c1` gave LASV entry inh inactive and MARV entry inh inconclusive.
COc1ccc(C(=O)Nc2ccccc2CCC2CCCCN2C)cc1 (stereo unspecified) was read as LASV entry inh inactive and MARV entry inh inconclusive.
CCN(CC)CCCC(C)Nc1c2ccc(Cl)cc2nc2ccc(OC)cc12 (stereo unspecified) was read as LASV entry inh inconclusive and MARV entry inh 1.12µM.
C#CC1(O)C(OC)=CC2C(=O)C1C(c1ccccc1)C2C (stereo unspecified) was read as MARV entry inh inactive[8.59 µM].
CCn1c(-c2nonc2N)nc2c(C#CC(C)(C)O)nc(OCCNC)cc21 was read as MARV entry inh 12.5µM.
C=C(C)CN1CC[C@@]23c4c5ccc(O)c4O[C@H]2c2[nH]c4ccccc4c2C[C@]3(O)[C@@H]1C5 was read as LASV entry inh inconclusive and MARV entry inh 22µM.
COC(=O)C1=C(C(=O)OC)[C@@H]2Nc3ccccc3[C@@]23C[C@@H](C(=O)OC)N(C(=O)NC2CCCC2)C3=N1 was read as LASV entry inh inactive[8.59 µM] and MARV entry inh inactive[8.59 µM].
`COc1cc(/C=C\C(=O)N2CCC=CC2=O)cc(OC)c1OC` gave LASV entry inh inconclusive and MARV entry inh 8.9µM.
For C[C@H]1C[C@@H](C)O[C@@]2(C1)C(=O)N(Cc1ccc(F)cc1)c1ccccc12 the results were LASV entry inh inactive[8.59 µM] and MARV entry inh inactive[8.59 µM].
COc1ccc(C(C)=O)c(O)c1 was read as LASV entry inh inactive and MARV entry inh inactive.
`COc1ccc2c(c1OC)C(=O)O[C@@H]2[C@H]1c2c(cc3c(c2OC)OCO3)CCN1C` gave LASV entry inh inactive and MARV entry inh inconclusive.
For CCOC(=O)CCN1C(=O)[C@@H]2[C@H]3[C@H](O)[C@H](O)CC(=NNC(=O)OCc4ccc(OC)cc4)[C@@H]3CC[C@H]2C1=O the results were LASV entry inh inconclusive and MARV entry inh inactive[8.59 µM].
Screening OCc1cc([C@@H](O)CNCCCCCCOCCCCc2ccccc2)ccc1O returned LASV entry inh inconclusive and MARV entry inh 12.6µM.
NCCC[C@H](N)C(=O)O was read as LASV entry inh inactive and MARV entry inh inactive.
COc1ccc(CCN(C)Cc2cc(-c3cncnc3)ccc2O)cc1OC was read as LASV entry inh inactive and MARV entry inh inactive.
c1ccc(C(NCCNC(c2ccccc2)c2ccccc2)c2ccccc2)cc1 was read as LASV entry inh 12.6µM and MARV entry inh 7.08µM.
`COc1ccc(NC(=O)c2cc(OCCCN(C)C)nn2Cc2ccccc2)cc1` gave LASV entry inh inconclusive and MARV entry inh 8.9µM.
For CC(=O)C1=C(C)N(Cc2ccccc2)C(=O)NC1c1ccco1 (stereo unspecified) the results were MARV entry inh inactive[8.59 µM].
